HT1080NT lethal: kills 2HG-producing HT-1080-NT fibrosarcoma cells. 1.6% of 360,000 active. Potency, µM (series often up to 46.1 µM), inactives show top-dose activity, negative = less viability, most hits filed as cytotoxic. HT-1080-NT fibrosarcoma viability, CellTiter-Glo ATP luminescence, 48 h;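 also: NT is the 2HG producing partner of a matched IDH1 knockdown line; potency is read from the fitted curve at half-maximal effect; 0% = DMSO-treated cells and -100% = media-only wells without cells; nearly all actives have a fitted effect of over 55% in size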
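HT-1080-NT fibrosarcoma cells (2HG-overproducing), 750 cells/well in RPMI with 5% FBS, dosed after 2 h and incubated 48 h at 37C. CellTiter-Glo luminescence normalized to DMSO and no-cell wells; concentration-response curves fitted and classed.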
DT40 TDP1 no CPT: qHTS for Inhibitors of human tyrosyl-DNA phosphodiesterase 1 (TDP1): qHTS in cells in absence of CPT; AID 686978, 2013; 15% of 420,000 active; Potency, µM (series often up to 46.2 µM), inactives show top-dose activity change, negative = growth inhibition, actives largely listed as inhibitors; DT40 Tdp1-/- hTDP1 cells, no CPT, ATP luminescence, 48 h; also: potency is read from the fitted curve at half-maximal effect; nearly all actives have a fitted effect of over 55% in size
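Stably hTDP1-transfected Tdp1-null chicken DT40 cells were treated with library compounds minus camptothecin and grown for at least 48 hr at 37 °C, after which cellular ATP was quantified by luminescence.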
IL1B secr inh: blocks inflammasome-driven IL-1 beta release; AID 743279; 4.7% of 360,000 active; THP-1 LPS/ATP IL-1B secretion, AlphaLISA, 16 h; active compounds read low; activity change, % at 57.5 µM; in the data active = activity change below about -50%; inconclusive = mostly about -30% to -49%
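Secreted IL-1B measured by AlphaLISA bead assay after 16 h compound exposure of THP-1 cells; compounds (final up to 57.5 uM) added 1 h before LPS (250 ng/mL) and ATP (1.25 mM) stimulation; lower signal means less secretion.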
HT1080 IDH1KD tx: toxicity to HT-1080 IDH1 knockdown cells (counter line); HT-1080 IDH1 knockdown viability, ATP luminescence, 48 h; Potency, µM (top dose mostly 46.1 µM), without a hit: top-dose activity, negative = toxicity, hits mostly cytotoxic; 2% of 360,000 active;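 also: potency is read from the fitted curve at half-maximal effect; 0% = DMSO wells and -100% = cell-free medium wells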
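In this qHTS, HT-1080 cells depleted of IDH1 are exposed for 48 h at 37 °C to compound titrations. Toxicity is scored from CellTiter-Glo luminescence, with DMSO as full viability and medium alone as none.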
DT40 TDP1 CPT: DT40-hTDP1 cell growth loss with CPT | chicken DT40 Tdp1-/-;hTDP1 cells + 20 nM CPT, ATP luminescence, 48 h | Potency, µM (highest dose often 46.2 µM), without a hit: top-dose activity change, negative = growth inhibition, usual class: inhibitors | AID 686979 | 12% of 420,000 active; also: potency is read from the fitted curve at half-maximal effect; nearly all actives have a fitted effect of over 55% in size
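Cell growth measured by CellTiter-Glo luminescence after a minimum 48 h, 37 C compound exposure with 20 nM CPT in Tdp1-knockout DT40 cells stably expressing hTDP1, seeded 400/well; qHTS titration format.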
* = called active by the depositor; i = inactive; ? = inconclusive; . = no result given; [ ] = remark or other dose. Sampled rows, rich in hits. Any-hit rate of the full collection: about 19%. Unless noted, calls follow the shape of the dose curve; as a rule, active = well fitted curve in the direction sought with a large enough effect; inconclusive = small, poorly fitted or top-dose-only effect, or another doubt; inactive = no such curve, though single readings can be large; an effect the other way counts as inactive or inconclusive. Unless noted, % is scaled to controls: 0 for no effect and ±100 for the full control effect.

SMILES | HT1080NT lethal | DT40 TDP1 no CPT | IL1B secr inh | HT1080 IDH1KD tx | DT40 TDP1 CPT
CN(C)CCN(C(=O)CCS(=O)(=O)c1ccccc1)c1nc2c(F)cccc2s1 | -4% | 16% | 10 | -2% | -28%
CSc1ncnc2c1ncn2CCCNCC(c1ccccc1)c1ccccc1 | -7% | 26µM* | -3 | -10% | ?
COc1ccc(CC(C)N2CCN(c3cccc(C(F)(F)F)c3)CC2)cc1OC (stereo not given) | ? | 26µM* | -20 | ? | ?
Cc1nc2c(C)cccc2cc1C(=O)N/N=C/c1ccc(O)cc1 | ? | ? | -9 | ? | 29µM*
COc1cc(NC(=O)CC2C(=O)N(c3cccc(C)c3)C(=O)N2Cc2ccco2)cc(OC)c1 (stereo not given) | . | 23µM* | . | . | ?
CCOC(=O)N1CCN(Cc2ccccn2)CC1 | 9% | 1% | -17 | 22% | 1%
COc1ccc(Cc2c(-c3ccccc3)nc3c4ccccc4ccn23)c(C)c1 | -25% | 15µM* | -12 | ? | ?
CCN(CC)c1ccc(/C=N/NC(=O)CCC(=O)NCc2ccccc2)c(O)c1 | -28% | 5.2µM* | 48 | ? | 5.2µM*
CCOC(=O)c1c(CN2CCN(C)CC2)n(C)c2cc(Br)c(OC)cc12 | ? | ? | -19 | ? | ?
COc1ccc2c(COC(=O)c3n[nH]c4ccccc34)cc(=O)oc2c1 | 7% | 21µM* | 0 | 15%[9.24 µM] | ?
CN(Cc1ccccc1F)C(=O)COc1ccc(C(=O)c2ccccc2)cc1 | -11% | 21µM* | ? | -19% | 23µM*
Cc1ccc(/C=C2/Sc3ccc(C(=O)N4CCN(C)CC4)cc3NC2=O)cc1 | -14% | ? | -5 | -20% | 23µM*
O=C1c2ccccc2C(=O)N1N(c1ccccc1)c1ccccc1 | 0% | 3% | 0 | -1% | -20%
Cc1ccc(-c2noc(C(C)NC(=O)c3ccco3)n2)cc1 (stereo not given) | . | 12µM* | . | . | 16µM*
CC(C)(C)c1nnc(NC(=O)C2CCN(C(=O)c3ccccc3)CC2)s1 | . | ? | . | . | 14µM*
O=C1CC(C(=O)N2CCc3ccccc32)CN1c1ccccc1 (stereo not given) | 17% | -12% | 9 | 10% | 7%
ClC(Cl)c1nnc(-c2ccccc2)c(-c2c[nH]c3ccccc23)n1 | 4% | ? | 0 | 0% | 3.7µM*
CCCCN=C1NN=C(c2ccc(C)c(C)c2)CS1 | -12% | ? | ? | -17% | ?
O=C(c1cccc(C(=O)N2CCN(c3ccccc3)CC2)c1)N1CCN(c2ccccc2)CC1 | 2% | 15µM* | 0 | -26% | ?
Cc1cc(NC(=O)c2ccc3c(c2)OCCO3)ccc1NC(=O)c1cc2ccccc2o1 | ? | 4.6µM* | 84 | ? | 5.8µM*
O=C(COC(=O)Cc1ccc(Cl)cc1)NCc1ccc(Cl)cc1 | 2% | 2% | -6 | -1% | -3%
O=C(NCCc1ccccc1)c1ccc(CSc2nc3cccnc3n2Cc2ccccc2)cc1 | . | 15µM* | . | . | ?
COc1cc(OC)c(OC)cc1/C=c1\[nH]c(=O)/c(=C/c2cc(OC)c(OC)cc2OC)[nH]c1=O | . | 0.71µM* | . | . | 0.79µM*
COc1ncc2nc(-c3cn(C)c4ccccc34)c(=O)n(CCc3ccccc3)c2n1 | . | 7% | . | . | 10%
CC1=C([N+](=O)[O-])C(c2cccc(Br)c2)C2=C(N1)c1ccccc1C2=O (stereo not given) | 1.3µM* | 1.8µM* | -63* | 1.3µM* | 1µM*
SMILES | HT1080NT lethal | DT40 TDP1 no CPT | IL1B secr inh | HT1080 IDH1KD tx | DT40 TDP1 CPT
COc1ccc(OC)c2sc(N(CCN(C)C)C(=O)c3cc(Cl)sc3Cl)nc12 | -1% | -24% | 0 | -1% | -8%
CCN(CC)CCCN(Cc1cc2cc3c(cc2[nH]c1=O)OCO3)C(=S)NC | 22% | -1% | -2 | 10% | 20%
CC(C)(C)C(c1nc2ccccc2[nH]1)n1c(-c2ccsc2)nc2ccccc21 (stereo not given) | ? | ? | -53* | ? | ?
Cc1ccc(-n2c(=O)c3c(C)c(C(=O)N(C)C)sc3n(CC(=O)N(C)c3ccccc3)c2=O)cc1C | . | -26% | . | . | -27%
CCOc1cc(/C=N/NC(=O)c2cccnc2)ccc1OCC(=O)N1CCOCC1 | 6% | -17% | 0 | 21% | 7%
COc1ccc(NC(=O)N2CC3(CCN(C(=O)c4c(C)noc4C)CC3)C2)cc1 | . | -14% | . | . | 19%
CC(/C=N/n1c(-c2ccco2)n[nH]c1=S)=C\c1ccco1 | 8% | 4% | 0 | 13% | -14%
COc1ccc(-c2nc(N)ncc2-c2ccccc2)c(O)c1 | -25% | ? | -22 | -23% | ?
COc1ccccc1/C=C/C=N/NC(=O)CCn1cnc2ccccc21 | 10µM* | 10µM* | -7 | 15µM* | 16µM*
NC(CO)c1csc(Nc2ccc(C(F)(F)F)cn2)n1 (stereo not given) | -15% | ? | -5 | -25% | ?
OC(COCc1ccccc1)CN1CCCC1 (stereo not given) | 5% | -8% | 5 | 2% | -9%
Cc1cc(NS(=O)(=O)c2ccc(NC(=O)CCCOc3cccc(C)c3C)cc2)no1 | -23% | -11% | i | -14% | -2%
O=C(NCCc1ccc(O)c(O)c1)C1COc2ccccc2O1 (stereo not given) | -9% | ? | 29 | ? | 13µM*
CN1C(=O)C2(C(C#N)=C(N)N(c3cc(Cl)cc(Cl)c3)C3=C2C(=O)CC(C)(C)C3)c2ccccc21 (stereo not given) | -4% | ? | -13 | 26% | 21µM*
Cc1cnc(CNc2ncncc2-c2ccccc2C)cn1 | . | ? | . | . | -1%
CCCCC[n+]1ccn(C2=C([O-])c3ccccc3C(=O)/C2=N\S(=O)(=O)c2ccc(Br)cc2)c1 | -7% | ? | 82 | -2% | 10µM*
O=C1NC[C@H](Cc2ccccc2)N(CCc2cc(C(F)(F)F)cc(C(F)(F)F)c2)C1=O | -17% | ? | . | -23% | ?
Cc1nnc(SCC(=O)NCc2ccccc2Cl)[nH]c1=O | 3% | -8% | 14 | 16% | -10%
O=C(Nc1ccccc1C(=O)NCc1ccccc1)c1ccccc1Br | 0% | ? | -4 | 7% | 23µM*
Cc1ccccc1Nc1c(-c2ccc(Cl)s2)nc2cccc(C)n12 | . | ? | . | . | 8.2µM*

Bioassay records as filed in PubChem.
